Molecules are shown by their SMILES. Where “and” joins values, the source holds several entries; their conditions need not be identical. Identical values can stand only once. The panel holds about 83,000 compounds, 20% with a hit somewhere; the sample as a whole holds those more often.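 Growth was measured after 48 h exposure to one concentration of compound in 96-well plates. Values under 10 count as active.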 Calls of active or inactive are those of the source.

This experiment has as its system MDA-MB-468 breast. Nature of the experiment: NCI-60 one-dose screen, 48 h (100 = growth as untreated, 0 = no growth, -100 = all killed). The following applies: 10 µM unless noted.
In the case of `O=C1C=CC2(NN=C(c3ccccc3)N2c2cccc(Cl)c2)c2cccc(O)c21` (stereo not given), the growth is 76.1% (inactive).

Regarding `CN1c2ccccc2Sc2cc(/C=N/Nc3ccnc4cc(Cl)ccc34)ccc21`, the growth is 52.7% (inactive).

Regarding `Cc1c(C(=O)O)nnn1-c1nccs1`, the growth is 107% (inactive).

On to `CS(=O)(=O)c1ccc(-c2nc3ccccn3c2/C=N/Nc2nc(-c3ccc(Cl)cc3)cs2)cc1`, for which the growth was 94.2% (inactive).

On to `c1ccc2cc(C[n+]3ccn(Cc4ccc5ccccc5n4)c3)ccc2c1`, for which the growth was -26.3% (active) and -3.7% (active).

`O=[N+]([O-])c1ccc(C(Br)c2ccc([N+](=O)[O-])cc2)cc1`: the growth was 112% (inactive).

As to `CNC(=O)c1cc(Oc2ccc3c(c2)sc2nc(-c4cc(C(F)(F)F)cc(C(F)(F)F)c4)cn23)ccn1`, the growth is 4.64% (active).

For the compound `CN(C)c1ccc2nc3ccc(N)cc3[n+](-c3ccccc3)c2c1`, the growth was -28.6% (active) and 20.2% (inactive).

Turning to `CCOC(=O)c1c(NC(=O)c2cccc(C(F)(F)F)c2)sc2c3c(ccc12)OCN(C)C3`, the growth was -67.2% (active).

On to `COc1cccc(OC)c1-c1nnn(C)c1C(=S)N1CCN(c2ccc([N+](=O)[O-])cc2Cl)CC1`, for which the growth was 89% (inactive).

Turning to `Cc1ccc(NC(C(=O)c2ccccc2)c2ccccc2)cc1` (stereo not given), the growth is 8.06% (active).

For the compound `CCOC(=O)Cn1c(O)c(N=Nc2ccc(S(N)(=O)=O)cc2)c2cc(Br)ccc21`, the growth is 96.4% (inactive).

For the compound `COc1ccc(/C=N/NC(N)=S)cc1`, the growth is 82.6% (inactive).

With `N#Cc1nc(-c2ccccc2)oc1S(=O)(=O)N1CCCCC1`, the growth was 21.8% (inactive).

As to `CCOC(=O)n1cc(-c2nonc2-c2cn(C)c3ccc(OC)cc23)c2cc(F)ccc21`, the growth is 87.3% (inactive).

For the compound `Nc1nc(-c2ccc(Cl)cc2)nc2c1sc(=S)n2-c1ccccc1`, the growth is 27.3% (inactive).

As to `COc1ccc2[nH]cc(/C=C3/C(=O)Nc4ccc(Cl)cc43)c2c1`, the growth is -10.9% (active).

With `COc1cccc(-c2nn(-c3ccccc3)cc2-c2ccnc(NCCCNC(=O)Nc3ccc(Cl)c(Cl)c3)c2)c1`, the growth is -42.9% (active).

In the case of `CC(C)(C)c1nc2c(s1)c1nc(N)ncc1c1ccc(NS(=O)(=O)c3c(F)cccc3F)c(F)c12`, the growth is 60.2% (inactive).

Regarding `O=C1Nc2cc(-c3cccc([N+](=O)[O-])c3)ccc2/C1=C/c1ccc[nH]1`, the growth is -7.17% (active).

Turning to `Cn1ccnc1C(=O)/C=C/c1ccc(NC(=O)c2c(F)c(F)c(F)c(F)c2F)cc1`, the growth is 92.1% (inactive).

In the case of `Oc1cccc2ccc(-c3nnc(SCc4ccc(O)c5ncccc45)n3-c3ccccc3)nc12`, the growth was 6.6% (active).

With `CCCCn1c(=O)c(-c2cc(-c3ccc(Cl)cc3)nc(-c3ccc(Cl)cc3)c2)cc2cc(C)ccc21`, the growth was 102% (inactive).

Consider `O=C(CI)NC(=O)NC(=O)NCc1ccccc1`, for which the growth is 65.5% (inactive).

In the case of `COc1ccc(C(=S)c2cc(OC)c(OC)c(OC)c2)cc1OC(=O)CCl`, the growth is 47.5% (inactive).

Take `C#C[C@@]1(O)[C@@H](CO)O[C@@H](n2cnc3c(-c4ccccc4)ncnc32)[C@@H]1O`: the growth is 111% (inactive).

For the compound `COc1ccc(-c2nc(-c3nc4ccc(F)cc4[nH]3)cc3c2[nH]c2ccccc23)cc1`, the growth is 40% (inactive).

For the compound `COc1ccc2sc(N(Cc3cccnc3)C(=O)c3ccc(C#N)cc3)nc2c1`, the growth was 73% (inactive).

Take `N=C(N)c1ccc(-c2ccc(-c3cncc4ccccc34)s2)cc1F`: the growth is -90.6% (active).

Turning to `CSC1=Nc2c(c(C)c(-c3ccccc3)n2CCCCl)C2=NC(=O)CN12`, the growth was 47.3% (inactive).

For the compound `Cc1ccccc1N1C(c2ccccc2)=NNC12C=CC(=O)c1c(O)cccc12` (stereo not given), the growth was 88% (inactive).

As for `N#Cc1cnc2cc(OC[C@H](O)CO)c(NC(=O)CC3CSSC3)cc2c1Nc1ccc(OCc2cccc(F)c2)c(Cl)c1`, the growth is -78.3% (active).

`COc1ccc(/C=N\NC(=O)c2cc(-c3ccc(Br)cc3)n(-c3ccc(S(N)(=O)=O)cc3)n2)cc1`: the growth is -1.98% (active).

Regarding `N#CC1=C(Nc2ccccc2Cl)SC(c2ccccc2O)NC1=O` (stereo not given), the growth is 122% (inactive).

In the case of `Cc1cc(Cl)c2c(Cl)ccc(Cl)c2n1`, the growth was 105% (inactive).

Turning to `C=CCc1c2c(c(OC)c3ccoc13)C(=O)/C(=C/c1ccccc1OC)O2`, the growth is -3.89% (active).

As for `CCOC(=O)N1CCc2c(sc3c2C(=O)N[C@H](c2ccc(OC)cc2)N3)C1`, the growth is 101% (inactive).

In the case of `C=CCC(=O)N[C@H](/C=C/C(=O)O)Cc1ccc(-c2cc(Cl)cc(Cl)c2)cc1`, the growth is 101% (inactive).

Consider `CCN(CC)CCCOc1ccc2c(c1)O/C(=C\c1cccc(OC)c1)C2=O`, for which the growth was 79.8% (inactive).

Take `Cc1ccc(/C(C#N)=C/c2ccc3c(c2)OCO3)cc1`: the growth is 43.9% (inactive).

(Values after PubChem BioAssay (NCI).)
